For assay [1], the target named is 5'-AMP-activated protein kinase catalytic subunit alpha-2 (Homo sapiens) (UniProt P54646). As to conditions: at 1 µM.
Assay [2] has as its target T1, NUAK family SNF1-like kinase 1 (Homo sapiens) (UniProt O60285).
T1 sequence (whole entry): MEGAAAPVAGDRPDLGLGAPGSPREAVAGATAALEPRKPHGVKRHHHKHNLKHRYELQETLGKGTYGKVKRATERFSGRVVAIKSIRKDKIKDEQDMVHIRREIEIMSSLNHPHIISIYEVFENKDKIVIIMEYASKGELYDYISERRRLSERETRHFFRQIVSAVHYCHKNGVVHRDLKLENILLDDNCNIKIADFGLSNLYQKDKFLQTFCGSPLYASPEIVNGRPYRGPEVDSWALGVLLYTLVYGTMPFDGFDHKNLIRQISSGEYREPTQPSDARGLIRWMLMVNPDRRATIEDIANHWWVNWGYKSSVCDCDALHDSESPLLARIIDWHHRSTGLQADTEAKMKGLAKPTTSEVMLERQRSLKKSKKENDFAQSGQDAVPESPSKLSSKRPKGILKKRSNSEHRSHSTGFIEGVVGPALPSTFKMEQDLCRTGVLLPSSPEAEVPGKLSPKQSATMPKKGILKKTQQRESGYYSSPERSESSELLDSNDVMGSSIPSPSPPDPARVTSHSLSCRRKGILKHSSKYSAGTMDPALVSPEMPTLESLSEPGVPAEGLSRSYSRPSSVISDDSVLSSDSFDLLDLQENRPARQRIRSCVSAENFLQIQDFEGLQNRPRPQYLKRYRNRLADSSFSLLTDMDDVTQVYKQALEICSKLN
The settings on record: at 0.1 µM.

Assay [3] deals with T1, NUAK family SNF1-like kinase 1 (Homo sapiens). The settings on record: at 1 µM.
The target in assay [4] is T2, Serine/threonine-protein kinase BRSK1 (Homo sapiens) (UniProt Q8TDC3).
T2 sequence (whole entry): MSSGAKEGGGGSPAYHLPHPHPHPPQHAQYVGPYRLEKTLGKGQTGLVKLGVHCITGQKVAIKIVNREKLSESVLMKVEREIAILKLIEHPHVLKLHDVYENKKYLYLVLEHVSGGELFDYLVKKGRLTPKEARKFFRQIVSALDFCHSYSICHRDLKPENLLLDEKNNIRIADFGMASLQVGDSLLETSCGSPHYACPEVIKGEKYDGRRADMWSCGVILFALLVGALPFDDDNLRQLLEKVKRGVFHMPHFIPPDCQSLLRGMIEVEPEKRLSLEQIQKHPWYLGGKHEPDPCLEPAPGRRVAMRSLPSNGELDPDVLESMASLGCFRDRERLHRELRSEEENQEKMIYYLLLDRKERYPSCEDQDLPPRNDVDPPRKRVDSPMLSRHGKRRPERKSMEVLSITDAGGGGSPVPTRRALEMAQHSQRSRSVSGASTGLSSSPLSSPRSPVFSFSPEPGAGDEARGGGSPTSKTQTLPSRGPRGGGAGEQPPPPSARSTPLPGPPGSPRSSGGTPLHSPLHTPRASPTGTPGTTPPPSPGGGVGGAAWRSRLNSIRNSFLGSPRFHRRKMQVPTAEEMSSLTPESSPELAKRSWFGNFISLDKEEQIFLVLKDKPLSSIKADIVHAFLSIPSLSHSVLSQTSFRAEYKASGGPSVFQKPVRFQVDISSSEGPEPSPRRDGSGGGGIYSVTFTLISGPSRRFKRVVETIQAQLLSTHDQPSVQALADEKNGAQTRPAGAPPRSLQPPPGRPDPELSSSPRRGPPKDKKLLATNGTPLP
The settings on record: at 0.1 µM.

In assay [5] the target is T2, Serine/threonine-protein kinase BRSK1 (Homo sapiens). The settings on record: at 1 µM.
For assay [6], the target named is T3, Serine/threonine-protein kinase BRSK2 (Homo sapiens) (UniProt Q8IWQ3).
T3 sequence (whole entry): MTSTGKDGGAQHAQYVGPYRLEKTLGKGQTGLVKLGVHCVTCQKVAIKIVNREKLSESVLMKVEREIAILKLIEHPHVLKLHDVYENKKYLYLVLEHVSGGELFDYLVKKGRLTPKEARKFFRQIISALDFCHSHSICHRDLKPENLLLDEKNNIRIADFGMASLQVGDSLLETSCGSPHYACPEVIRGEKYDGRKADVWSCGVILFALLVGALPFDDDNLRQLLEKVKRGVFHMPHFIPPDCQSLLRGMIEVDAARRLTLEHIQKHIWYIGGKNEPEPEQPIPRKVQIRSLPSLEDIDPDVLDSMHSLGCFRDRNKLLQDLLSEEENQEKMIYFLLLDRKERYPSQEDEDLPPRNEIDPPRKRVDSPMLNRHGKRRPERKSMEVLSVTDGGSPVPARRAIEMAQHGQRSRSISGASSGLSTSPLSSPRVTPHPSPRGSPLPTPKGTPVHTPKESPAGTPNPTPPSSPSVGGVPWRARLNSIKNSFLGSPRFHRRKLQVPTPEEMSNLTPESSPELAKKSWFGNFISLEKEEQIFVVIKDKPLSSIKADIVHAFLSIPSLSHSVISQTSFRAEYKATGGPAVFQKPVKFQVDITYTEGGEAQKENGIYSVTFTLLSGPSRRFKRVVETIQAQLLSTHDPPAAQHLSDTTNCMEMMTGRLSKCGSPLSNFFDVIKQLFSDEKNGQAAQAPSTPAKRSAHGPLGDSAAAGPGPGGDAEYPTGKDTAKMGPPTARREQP
As to conditions: at 0.1 µM.

In assay [7] the target is T3, Serine/threonine-protein kinase BRSK2 (Homo sapiens). As to conditions: at 1 µM.
Assay [8] addresses Calcium/calmodulin-dependent protein kinase type 1D (Homo sapiens) (UniProt Q8IU85). The settings on record: at 0.1 µM.
For assay [9] the target is unchanged. The settings on record: at 1 µM.
For assay [10], the target named is Calcium/calmodulin-dependent protein kinase type II subunit alpha (Homo sapiens) (UniProt Q9UQM7). The settings on record: at 0.1 µM.
The target is the same in assay [11]. As to conditions: at 1 µM.
The target in assay [12] is Calcium/calmodulin-dependent protein kinase type II subunit delta (Homo sapiens) (UniProt Q13557). As to conditions: at 0.1 µM.
Assay [13] shares this target. The settings on record: at 1 µM.
In assay [14] the target is T4, Calcium/calmodulin-dependent protein kinase type IV (Homo sapiens) (UniProt Q16566).
T4 sequence (whole entry): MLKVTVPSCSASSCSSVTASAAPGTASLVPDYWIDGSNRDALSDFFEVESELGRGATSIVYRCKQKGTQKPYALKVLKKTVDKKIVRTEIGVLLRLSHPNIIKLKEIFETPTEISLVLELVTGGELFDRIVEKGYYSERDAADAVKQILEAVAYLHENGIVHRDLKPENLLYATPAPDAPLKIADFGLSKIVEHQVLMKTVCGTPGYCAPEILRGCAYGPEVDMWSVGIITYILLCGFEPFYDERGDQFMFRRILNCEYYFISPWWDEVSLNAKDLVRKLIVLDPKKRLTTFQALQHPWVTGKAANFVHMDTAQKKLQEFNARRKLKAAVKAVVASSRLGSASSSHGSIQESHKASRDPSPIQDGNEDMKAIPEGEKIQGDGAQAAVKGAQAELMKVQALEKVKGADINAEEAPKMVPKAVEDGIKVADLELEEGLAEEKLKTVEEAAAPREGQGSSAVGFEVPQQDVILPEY
As to conditions: at 0.1 µM.

Assay [15] has as its target T4, Calcium/calmodulin-dependent protein kinase type IV (Homo sapiens). The settings on record: at 1 µM.
Assay [16] deals with T5, Serine/threonine-protein kinase Chk1 (Homo sapiens) (UniProt O14757).
T5 sequence (whole entry): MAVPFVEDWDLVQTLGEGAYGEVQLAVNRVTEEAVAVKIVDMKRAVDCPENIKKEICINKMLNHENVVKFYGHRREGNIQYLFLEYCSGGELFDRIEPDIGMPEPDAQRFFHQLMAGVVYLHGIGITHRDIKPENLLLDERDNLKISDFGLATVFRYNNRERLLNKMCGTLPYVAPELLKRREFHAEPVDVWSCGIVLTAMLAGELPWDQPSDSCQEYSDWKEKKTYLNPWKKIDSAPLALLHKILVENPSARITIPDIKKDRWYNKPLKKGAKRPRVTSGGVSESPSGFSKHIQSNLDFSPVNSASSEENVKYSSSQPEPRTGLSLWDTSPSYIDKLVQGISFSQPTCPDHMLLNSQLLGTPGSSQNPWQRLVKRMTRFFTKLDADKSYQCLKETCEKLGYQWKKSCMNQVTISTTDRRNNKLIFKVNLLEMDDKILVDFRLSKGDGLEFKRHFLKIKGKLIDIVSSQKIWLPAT
As to conditions: at 0.1 µM.

Assay [17] addresses T5, Serine/threonine-protein kinase Chk1 (Homo sapiens). As to conditions: at 1 µM.
Assay [18] addresses Serine/threonine-protein kinase Chk2 (Homo sapiens) (UniProt O96017). The settings on record: at 0.1 µM.
For assay [19] the target is unchanged. As to conditions: at 1 µM.
The target in assay [20] is Death-associated protein kinase 1 (Homo sapiens) (UniProt P53355). The settings on record: at 0.1 µM.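 Further: reported figure is the mean inhibition of DAPK1.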

Consider four molecules from ChEMBL document CHEMBL1961873, “Compounds: GSK PKIS; Assays: Nanosyn kinase panel” (2012).

Death-associated protein kinase 1 (Homo sapiens), sequence (P53355 whole entry, looked up): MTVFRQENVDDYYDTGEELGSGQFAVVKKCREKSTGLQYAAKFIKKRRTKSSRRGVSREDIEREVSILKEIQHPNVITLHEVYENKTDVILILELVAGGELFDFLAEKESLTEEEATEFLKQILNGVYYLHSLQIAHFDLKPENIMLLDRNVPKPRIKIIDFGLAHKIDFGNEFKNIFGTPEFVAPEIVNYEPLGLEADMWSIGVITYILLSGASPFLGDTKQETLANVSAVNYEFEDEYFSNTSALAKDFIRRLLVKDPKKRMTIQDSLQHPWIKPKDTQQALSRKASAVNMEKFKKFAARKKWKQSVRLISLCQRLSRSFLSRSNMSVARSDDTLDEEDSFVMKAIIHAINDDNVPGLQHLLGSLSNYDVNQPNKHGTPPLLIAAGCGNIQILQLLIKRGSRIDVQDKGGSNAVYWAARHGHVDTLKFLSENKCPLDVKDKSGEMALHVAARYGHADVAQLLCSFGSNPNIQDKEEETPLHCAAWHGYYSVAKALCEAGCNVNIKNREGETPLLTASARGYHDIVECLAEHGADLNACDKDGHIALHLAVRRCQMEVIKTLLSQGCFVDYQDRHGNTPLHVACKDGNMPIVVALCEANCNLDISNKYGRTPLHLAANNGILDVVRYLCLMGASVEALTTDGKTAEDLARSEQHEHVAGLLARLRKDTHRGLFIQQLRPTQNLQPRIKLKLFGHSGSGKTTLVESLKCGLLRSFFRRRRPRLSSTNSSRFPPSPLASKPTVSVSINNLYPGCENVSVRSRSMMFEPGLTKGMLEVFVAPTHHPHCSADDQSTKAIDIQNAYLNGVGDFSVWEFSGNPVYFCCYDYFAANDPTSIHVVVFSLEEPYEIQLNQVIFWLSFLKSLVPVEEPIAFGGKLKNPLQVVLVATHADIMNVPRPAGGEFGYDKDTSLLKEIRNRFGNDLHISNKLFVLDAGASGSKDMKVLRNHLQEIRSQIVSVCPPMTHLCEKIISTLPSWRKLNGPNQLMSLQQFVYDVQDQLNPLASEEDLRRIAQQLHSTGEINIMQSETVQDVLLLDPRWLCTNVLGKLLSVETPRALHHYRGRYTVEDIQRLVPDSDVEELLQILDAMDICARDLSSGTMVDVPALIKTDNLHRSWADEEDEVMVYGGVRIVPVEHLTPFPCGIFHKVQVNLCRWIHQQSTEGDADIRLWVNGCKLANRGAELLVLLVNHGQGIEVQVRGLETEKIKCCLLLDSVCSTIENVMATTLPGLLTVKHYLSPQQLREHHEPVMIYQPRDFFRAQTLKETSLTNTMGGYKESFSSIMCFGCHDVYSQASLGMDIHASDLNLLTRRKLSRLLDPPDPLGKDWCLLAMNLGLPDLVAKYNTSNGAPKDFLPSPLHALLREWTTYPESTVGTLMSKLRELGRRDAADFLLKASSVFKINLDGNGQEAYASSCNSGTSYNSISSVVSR
Serine/threonine-protein kinase Chk2 (Homo sapiens), sequence (O96017 whole entry): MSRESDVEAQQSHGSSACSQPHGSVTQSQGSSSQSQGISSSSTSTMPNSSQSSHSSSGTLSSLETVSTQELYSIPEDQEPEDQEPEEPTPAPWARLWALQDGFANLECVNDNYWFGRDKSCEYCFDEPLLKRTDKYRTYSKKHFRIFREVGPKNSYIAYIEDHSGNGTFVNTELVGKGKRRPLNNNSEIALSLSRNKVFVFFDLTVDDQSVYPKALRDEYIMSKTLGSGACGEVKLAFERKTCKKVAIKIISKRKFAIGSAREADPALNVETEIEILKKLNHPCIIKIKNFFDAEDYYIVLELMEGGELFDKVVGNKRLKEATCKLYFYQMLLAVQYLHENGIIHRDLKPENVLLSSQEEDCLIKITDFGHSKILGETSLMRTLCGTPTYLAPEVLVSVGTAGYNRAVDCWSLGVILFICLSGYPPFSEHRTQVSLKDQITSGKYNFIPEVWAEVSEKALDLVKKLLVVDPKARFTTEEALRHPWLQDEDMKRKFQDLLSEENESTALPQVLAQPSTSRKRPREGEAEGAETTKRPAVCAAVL
Calcium/calmodulin-dependent protein kinase type II subunit alpha (Homo sapiens), sequence (Q9UQM7 whole entry): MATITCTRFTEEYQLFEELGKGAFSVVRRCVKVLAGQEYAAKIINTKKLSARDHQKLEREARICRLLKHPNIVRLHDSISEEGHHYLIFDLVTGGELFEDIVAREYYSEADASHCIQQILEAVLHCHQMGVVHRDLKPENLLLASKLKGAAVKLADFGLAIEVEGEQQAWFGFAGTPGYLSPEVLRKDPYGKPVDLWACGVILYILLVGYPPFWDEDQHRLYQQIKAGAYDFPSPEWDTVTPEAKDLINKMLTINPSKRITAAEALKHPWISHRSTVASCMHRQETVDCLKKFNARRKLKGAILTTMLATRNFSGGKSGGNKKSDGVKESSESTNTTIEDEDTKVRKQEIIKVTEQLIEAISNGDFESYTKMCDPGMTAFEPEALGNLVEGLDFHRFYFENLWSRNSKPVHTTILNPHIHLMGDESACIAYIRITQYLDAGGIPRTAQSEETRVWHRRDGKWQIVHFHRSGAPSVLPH
5'-AMP-activated protein kinase catalytic subunit alpha-2 (Homo sapiens), sequence (P54646 whole entry, looked up): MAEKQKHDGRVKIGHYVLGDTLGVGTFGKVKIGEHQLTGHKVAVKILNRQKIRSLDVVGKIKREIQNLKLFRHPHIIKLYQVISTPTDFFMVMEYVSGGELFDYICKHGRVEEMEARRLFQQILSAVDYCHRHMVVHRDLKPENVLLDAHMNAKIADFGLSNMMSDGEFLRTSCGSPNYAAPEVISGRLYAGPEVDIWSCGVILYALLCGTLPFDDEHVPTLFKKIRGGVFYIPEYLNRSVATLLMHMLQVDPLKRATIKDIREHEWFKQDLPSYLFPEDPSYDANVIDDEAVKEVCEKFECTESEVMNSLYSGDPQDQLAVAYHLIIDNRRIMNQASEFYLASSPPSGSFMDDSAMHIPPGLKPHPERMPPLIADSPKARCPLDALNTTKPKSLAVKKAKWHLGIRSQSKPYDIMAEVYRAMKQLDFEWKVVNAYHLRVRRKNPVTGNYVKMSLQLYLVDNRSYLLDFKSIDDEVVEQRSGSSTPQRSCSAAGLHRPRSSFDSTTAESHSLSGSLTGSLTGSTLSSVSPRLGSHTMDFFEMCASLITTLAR
Calcium/calmodulin-dependent protein kinase type II subunit delta (Homo sapiens), sequence (Q13557 whole entry): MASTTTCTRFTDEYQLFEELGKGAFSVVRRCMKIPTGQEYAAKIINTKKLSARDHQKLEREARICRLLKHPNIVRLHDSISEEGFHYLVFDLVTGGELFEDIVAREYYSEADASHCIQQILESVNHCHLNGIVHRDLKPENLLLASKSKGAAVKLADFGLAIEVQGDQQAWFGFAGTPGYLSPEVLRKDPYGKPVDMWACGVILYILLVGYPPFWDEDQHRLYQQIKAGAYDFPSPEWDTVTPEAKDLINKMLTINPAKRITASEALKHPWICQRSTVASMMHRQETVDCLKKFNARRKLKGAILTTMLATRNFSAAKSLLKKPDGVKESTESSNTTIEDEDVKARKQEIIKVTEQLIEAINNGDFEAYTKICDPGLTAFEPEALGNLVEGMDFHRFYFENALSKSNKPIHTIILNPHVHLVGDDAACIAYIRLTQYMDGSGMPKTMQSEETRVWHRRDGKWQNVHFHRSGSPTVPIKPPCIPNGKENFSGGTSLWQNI
Calcium/calmodulin-dependent protein kinase type 1D (Homo sapiens), sequence (Q8IU85 whole entry, looked up): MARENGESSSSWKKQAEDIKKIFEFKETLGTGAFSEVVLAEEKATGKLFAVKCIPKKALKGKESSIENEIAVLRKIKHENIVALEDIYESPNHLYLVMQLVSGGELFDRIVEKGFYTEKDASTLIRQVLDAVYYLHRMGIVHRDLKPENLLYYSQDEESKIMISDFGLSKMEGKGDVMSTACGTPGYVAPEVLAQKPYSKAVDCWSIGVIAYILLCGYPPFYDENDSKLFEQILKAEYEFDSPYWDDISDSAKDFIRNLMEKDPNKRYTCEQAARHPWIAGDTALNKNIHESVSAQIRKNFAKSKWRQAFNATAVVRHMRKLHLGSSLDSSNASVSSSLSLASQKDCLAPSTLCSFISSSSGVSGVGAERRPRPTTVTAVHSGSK

Usually inhibition stands for the relative decrease from the control value, in per cent. In the case of `COc1cc(/C=N/Nc2ncnc3[nH]ncc23)ccc1O`, the inhibition is 20.2% in [1]; 6.98% in [2]; 27.6% in assay [3]; 1.12% in assay [4]; 18% in assay [5]; 4.62% in assay [6]. Also, the inhibition in assay [7] was found to be 22.9%; in assay [8], 1.07%; in [9], 5.49%; in assay [10] it was 2.62%; in [11], 5.41%; in assay [12] it was 2.57%. Further, the inhibition in [13] is 11.4%; in assay [14], -0.14%; in assay [15], -0.84%; in [16] it was 26.1%; in assay [17] it was 66.1%; in [18], 4.23%. Moreover, the inhibition in assay [19] worked out at 23.8%; in assay [20], 4.22%.

`Nc1nc(-c2ccc(F)cc2)c(-c2ccc3ncccc3n2)s1`: the inhibition in assay [1] was 3.37%; in [2], 3.85%; in [3], 7.09%; in assay [4], 1.97%; in assay [5], 3.32%; in assay [6] it was 2.41%. Further, the inhibition in assay [7] turned out to be 5.28%; in assay [8] it was 0.67%; in assay [9] it was 0.5%; in assay [10], 4.42%; in assay [11] it was 4.65%; in assay [12] it was 4.16%. The inhibition in assay [13] is 4.81%; in assay [14], -0.44%; in assay [15], -0.24%; in [16], 3.9%; in [17], 5.94%; in assay [18], 3.09%. Besides, the inhibition in assay [19] worked out at 4.06%; in assay [20], 4.26%.

Consider `Cc1cccc(Nc2ncc(-c3ccccc3)o2)c1`, for which the inhibition amounted to 6.16% in assay [1]; 2.69% in [2]; 19.2% in assay [3]; 0.14% in [4]; 0.64% in assay [5]; 1.19% in assay [6]. Moreover, the inhibition came to 4.26% in [7]; 1.45% in assay [8]; 3.78% in assay [9]; 4.05% in [10]; 7.1% in [11]; 4.42% in [12]. For the same molecule, the inhibition amounted to 6.85% in [13]; 1.87% in assay [14]; 4.2% in assay [15]; 4.59% in [16]; 6.26% in [17]; 3.02% in [18]. For the same molecule, the inhibition in [19] is 6.44%; in assay [20], 5.26%.

`CCn1c(-c2nonc2N)nc2ccccc21`: the inhibition in [1] was determined as 4.49%; in assay [2], 1.56%; in [3] it was 10.1%; in assay [4], 2.54%; in assay [5] it was 8.27%; in assay [6], 1.85%. For the same molecule, the inhibition in [7] came to 9.49%; in [8], 1.89%; in assay [9], 2.35%; in assay [10], 4.29%; in assay [11] it was 5.38%; in assay [12], 4.24%. The inhibition in assay [13] was 4.89%; in [14], -0.37%; in [15] it was 1.93%; in assay [16] it was 6.35%; in [17], 4.95%; in [18] it was 0.53%. Moreover, the inhibition is 1.9% in assay [19] and 4.46% in assay [20].
